Assay outcomes as filed in PubChem.
Hits are enriched below; roughly 8.3% of the tested compounds scored in any of these assays.
Lassa entry inh – Lassa virus entry inhibition; Lassa virus pseudotype entry inhibition, cell reporter; Potency, µM (top dose mostly 37.9 µM), without a hit: at the top dose activity change, negative = inhibition, hits mostly inhibitors; 300,000 compounds, 1.2% hits; AID 540256; calls by dose curve; tested in HEK293 cells; also: potency is read from the fitted curve at half-maximal effect; nearly all actives have a fitted effect of over 50% in size
HCV inhibitor – blocks hepatitis C virus; 340,000 compounds, 3.4% hits; AID 651820; Potency, µM (top dose mostly 41.8 µM), inactives show top-dose activity change, negative = inhibition, actives largely listed as inhibitors; Huh7.5.1 HCVcc-Cre infection, luciferase reporter, 44 h; also: potency is read from the fitted curve at half-maximal effect
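Compounds are dispensed onto cells plated 4 h earlier at 1,000 per well, with HCVcc-Cre virus (about 0.5 moi) added next. Following 44 h of culture, luminescent signal is measured for 15 sec after 15 min with substrate at room temperature.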
HCMV antiviral – human cytomegalovirus inhibition | 410,000 compounds, 4.5% hits | HFF cells, HCMV-luciferase reporter, 72 h; stronger effect = lower value | activity change, negative = inhibition, % at 57.5 µM | AID 1259415; in the data active = activity change below about -60%; inconclusive = no clear call, values can overlap the other calls; inactive = above about -39%
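Inhibition of viral replication was scored as loss of reporter luminescence in HFFs infected with HCMV-luciferase (MOI 1 PFU/cell) for 72 h; compounds tested at 2 doses, normalized to buffer and Salinomycin controls.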
Marburg entry inh – blocks Marburg virus binding to or entry into cells; Marburg virus pseudotyped entry inhibition, cell reporter; Potency, µM (doses to about 37.8 µM), for inactives: at the top dose activity change, negative = inhibition, most hits filed as inhibitors; 300,000 compounds, 1.8% hits; AID 540276; calls by dose curve; tested in HEK293 cells; also: potency is read from the fitted curve at half-maximal effect
Giardia FBPA inh – inhibitors of Giardia lamblia fructose-1,6-bisphosphate aldolase; Potency, µM (doses to about 59.6 µM), for inactives: at the top dose activity, negative = inhibition, hits mostly inhibitors; purified Giardia FBPA; A8B2U2; 290,000 compounds, 0.71% hits; AID 2451; also: potency is read from the fitted curve at half-maximal effect; nearly all actives have a fitted effect of over 55% in size
Target sequence (A8B2U2 whole entry, looked up): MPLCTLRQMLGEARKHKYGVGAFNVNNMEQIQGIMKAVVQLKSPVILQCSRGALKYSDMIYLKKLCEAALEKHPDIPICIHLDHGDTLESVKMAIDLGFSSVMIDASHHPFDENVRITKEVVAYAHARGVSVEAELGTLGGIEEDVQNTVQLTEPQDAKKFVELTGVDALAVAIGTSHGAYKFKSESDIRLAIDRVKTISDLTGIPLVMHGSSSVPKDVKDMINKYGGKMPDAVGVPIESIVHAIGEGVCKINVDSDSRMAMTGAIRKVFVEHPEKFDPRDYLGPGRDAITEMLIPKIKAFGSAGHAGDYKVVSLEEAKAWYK
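40 nM FBPA preincubated 10 min at RT with compound (up to 57.5 uM final), then substrate plus GAPDH/TPI/NAD/arsenate coupling and diaphorase/resazurin added. Fluorescence read after 20 min at RT, 525/598 nm.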
FMDV inh – blocks foot and mouth disease virus; FMDV antiviral cell-based qHTS; Potency, µM (series often up to 57.9 µM), for inactives: at the top dose activity change, negative = inhibition, usual class: inhibitors; 410,000 compounds, 1.2% hits; AID 1159524; calls by dose curve; tested in HEK293T cells; also: read-out not given here; potency is read from the fitted curve at half-maximal effect; nearly all actives have a fitted effect of over 45% in size
* marks the source's active call; other numbers are inactive results; ? = inconclusive; . = no result given; [ ] = another dose, or the depositor's remark. Unless noted, calls follow the shape of the dose curve; as a rule, active = well fitted curve in the direction sought with a large enough effect; inconclusive = small, poorly fitted or top-dose-only effect, or another doubt; inactive = no such curve, though single readings can be large; an effect the other way counts as inactive or inconclusive. % is scaled to controls: 0 for no effect and ±100 for the full control effect.

SMILES | Lassa entry inh | HCV inhibitor | HCMV antiviral | Marburg entry inh | Giardia FBPA inh | FMDV inh
COc1ccc(C2c3ccc4ccccc4c3Oc3ncn(CCN4CCOCC4)c(=N)c32)cc1OC (centres undefined) | . | ? | 38 | . | 7% | -2%
COc1ccc(CNC(=O)c2cc(S(=O)(=O)N3CCCCC3)ccc2Cl)cc1OC | -26% | 11µM* | -64* | ? | . | 14µM*
CCNC(=S)N=Nc1c(O)[nH]c2ccc(C(C)C)cc12 | 3.5µM* | ? | -66* | -23% | 5% | -24%
CN[C@H]1CCc2cc(OC)c(OC)c(OC)c2-c2ccc(OC)c(=O)cc21 | . | -8% | -95* | . | . | -8%
CCCCOc1ccccc1C1CC(=O)Nc2cc(C)c(C)cc21 (centres undefined) | -17%[46.1 µM] | . | -27 | . | . | ?
Cc1nc2ccccc2c(=O)n1-c1cc([N+](=O)[O-])cc([N+](=O)[O-])c1 | . | ? | -30 | . | -4% | -12%
CCOc1cccc(CC(=O)N2CCc3c([nH]c4ccccc34)C2c2ccc(Cl)cc2)c1OCC (centres undefined) | ? | . | -2 | . | . | -17%
CCOC(=O)c1ccc(N2C(=O)c3[nH]nc(-c4ccccc4)c3C2c2ccc(CC)cc2)cc1 (centres undefined) | ? | . | -105* | ? | . | ?
COC(=O)C1=C(C)N(Cc2ccccc2)C(=NCCc2cccnc2)NC1c1ccccc1 (centres undefined) | . | . | . | -11%[14.2 µM] | . | .
Cc1ccc(-c2[nH]ncc2CNCCc2cnn(-c3ccccc3)c2)cc1C | -4% | ? | 3 | 8.9µM* | 2% | ?
COc1ccc(CCNC(=O)Cn2cccc2C(=O)c2ccccc2)c(OC)c1 | . | ? | -96* | . | -1% | 4%
Cc1cc2occ(CC(=O)Nc3nnc(C4CC4)s3)c2cc1C | ? | -5% | -10 | -14% | 1% | -30%
Nc1nc(CSc2n[nH]c(-c3ccccc3)n2)nc(Nc2ccccc2)n1 | ? | 3.2µM* | -30 | ? | 2% | ?
COc1ccc2ccc3c(c2c1)N=C[C@]1(O3)N(C)c2ccccc2C1(C)C | -7% | -4% | ? | ? | 8.9µM* | ?
C[C@H]1[C@@H](NC(=O)Nc2cccc(C#N)c2)CC[C@@]23CCCN2C(=O)CCC[C@@H]13 | . | . | 12 | . | . | .
CCOCCCn1c(SCC(=O)Nc2ccc(F)cc2)nc2c(sc3ccccc32)c1=O | 0%[46.1 µM] | . | -13 | . | . | -12%
CCc1cc2c(NCc3ccccc3)nc(C)nc2s1 | . | 7.9µM* | -84* | . | ? | ?
CC1(C(=O)NCCc2ccccc2)Cc2c(-c3ccc4c(c3)OCO4)ccnc2O1 (centres undefined) | . | . | -35 | . | . | -16%
O=c1c2sc3ccccc3c2n(Cc2cccc(F)c2)c(=O)n1CCc1ccccc1 | ? | . | 28 | ? | . | 23%
COCCn1c(=O)cnc2cnc(Oc3ccccc3)nc21 | . | . | . | . | -9% | -12%
CC(=O)Nc1cccc(-c2ccnc3c2CC(C)(C(=O)NCCc2ccccc2)O3)c1 (centres undefined) | . | . | -88* | . | . | -16%
Cc1c(Cl)ccc2c(C(O)CBr)cc(-c3ccccc3)nc12 (centres undefined) | ? | 10µM* | -39 | ? | . | ?
CSc1ncccc1C(=O)N1CCCC(C(=O)c2ccc3ccccc3c2)C1 (centres undefined) | 11µM* | ? | -5 | ? | -4% | ?
CCCn1ccc2c(OCC(=O)Nc3ccc(C(F)(F)F)cc3)cccc2c1=O | 6%[46.1 µM] | . | -8 | . | . | -19%
CN(C(=O)c1ccco1)c1nc(-c2ccc(Cl)cc2)cs1 | . | 1% | 6 | . | 5% | 0%
COCC=CC1=CC2=CC(=O)C(C)(OC(=O)c3cnc4ccccc4n3)C(=O)C2=CN1CCc1c[nH]c2ccccc12 (centres undefined) | . | . | . | 22%[14.2 µM] | . | .
Cc1c(NS(=O)(=O)c2ccccc2)cc(C(C)C)c(O)c1S(=O)(=O)c1ccc(Cl)cc1 | -19%[46.1 µM] | . | -37 | 11µM* | . | -3%
COc1ccc(OCCN2CCN(C(=O)c3ccc(OC)cc3)CC2)cc1 | ? | 10µM* | -90* | ? | 9% | ?
Cc1ccccc1-n1c(O)c(/C=C2/C(c3ccccc3)=Nc3ccccc32)c(=O)[nH]c1=O | ? | ? | -22 | ? | -5% | 22µM*
NS(=O)(=O)c1ccc(CCNC(=O)c2nc(SCc3ccccc3F)ncc2Cl)cc1 | 2%[46.1 µM] | . | -19 | -2%[46.1 µM] | . | -23%
